From ChEMBL document CHEMBL3433997, “St. Jude Leishmania screening dataset” (2016) come the findings set out here.

Format in all cases: functional
In assay [1] the target is Solute carrier family 2, facilitated glucose transporter member 1 (Homo sapiens) (UniProt P11166). The assay is described as follows: ST_JUDE_LEISH: Cytotoxicity at 2uM final concentration against transgenic Leishmania Mexicana promastigotes LmGLUT1 that are glucose transport deficient and complemented with the human glucose transporter GLUT1. Activity is measured by DNA content using SYBR green in vitro.
Solute carrier family 2, facilitated glucose transporter member 1 (Homo sapiens), sequence (P11166 whole entry): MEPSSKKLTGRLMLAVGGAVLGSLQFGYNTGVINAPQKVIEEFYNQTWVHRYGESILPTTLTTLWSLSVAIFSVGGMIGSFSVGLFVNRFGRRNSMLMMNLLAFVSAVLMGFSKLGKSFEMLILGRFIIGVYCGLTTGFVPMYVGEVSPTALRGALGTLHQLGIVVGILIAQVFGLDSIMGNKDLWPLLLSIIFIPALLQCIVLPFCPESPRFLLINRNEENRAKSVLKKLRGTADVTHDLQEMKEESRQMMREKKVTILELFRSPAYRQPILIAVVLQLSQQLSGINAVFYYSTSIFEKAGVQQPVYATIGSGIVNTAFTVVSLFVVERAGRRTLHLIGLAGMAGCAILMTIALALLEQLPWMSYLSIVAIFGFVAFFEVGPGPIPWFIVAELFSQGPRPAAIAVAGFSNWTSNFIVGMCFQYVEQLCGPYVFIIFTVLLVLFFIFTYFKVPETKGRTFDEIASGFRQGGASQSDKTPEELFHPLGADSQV

The target of assay [2] is Hexose transporter 1 (Plasmodium falciparum) (UniProt O97467). Description: ST_JUDE_LEISH: Cytotoxicity at 2uM final concentration against transgenic Leishmania Mexicana promastigotes LmPfHT that are glucose transport deficient and complemented with the Plasmodium falciparum hexose transporter. Activity is measured by DNA content using SYBR green in vitro.
Assay [3] addresses Glucose transporter (Leishmania mexicana) (UniProt O61059). The assay is described as follows: ST_JUDE_LEISH: Cytotoxicity at 2uM final concentration against transgenic Leishmania Mexicana promastigotes LmGT2 that are glucose transport deficient and complemented with the L. Mexicana glucose transporter 2. Activity is measured by DNA content using SYBR green in vitro.

Each structure is given as a SMILES string.

Broadly, the inhibition is the relative decrease from the control value, in per cent. Consider `CCN(CC)CC(O)c1cc(-c2ccc(OC)cc2)nc2cc(Cl)ccc12` (centres undefined), for which the values for the inhibition in assay [1], in assay [2] and in assay [3] were 6.97%, 5.08% and 7.55%, respectively.

For the compound `Cc1cc(N2CCC(NS(=O)(=O)c3ccccc3)CC2)nc(Nc2cccc(C#N)c2)n1`, the results for the inhibition in assay [1], in assay [2] and in assay [3] were 44.5%, 41.9% and 45.6%, respectively.

For `Cc1cccc2[nH]cc(C3CCN(CCC4CCN(C(=O)/C=C/c5ccc(Cl)c(Cl)c5)CC4)CC3)c12`, the results for the inhibition in assay [1], in assay [2] and in assay [3] were 1.19%, -2.11% and 2.11%, respectively.

As to `Cc1ccc(C)c(Cn2ccc3nc(Cl)nc(Cl)c32)c1`, the inhibition in assay [1] turned out to be 7.99%; in assay [2], 5.11%; in assay [3], 0.45%.

As for `CC(C)Oc1cc2c(cc1NS(=O)(=O)c1ccc(-c3ccc(Cl)cc3)cc1F)CCN(C)CC2`, the inhibition in assay [1] was 1.27%; in assay [2], 0.75%; in assay [3], -0.15%.

Consider `Cc1cc(C(=O)OCC(N)=O)c(C)n1-c1ccc(F)cc1`, for which the figures for the inhibition in assay [1], in assay [2] and in assay [3] were -0.25%, 6.13% and 3.07%, respectively.

Consider `CN1CCCC(CN2CCN(Cc3cccc(-c4ccc(-c5nc6ccccc6[nH]5)cc4)c3)CC2)C1` (centres undefined), for which the inhibition in assay [1] is 7.48%; in assay [2], 9.12%; in assay [3], 6.63%.

Regarding `c1ccc(CSC2=NNC(c3ccccn3)S2)cc1` (centres undefined), the figures for the inhibition in assay [1], in assay [2] and in assay [3] were 0.82%, 3.23% and 2.48%, respectively.

Regarding `COc1ccc(NC(=O)Nc2cccc(-c3cccc(-c4nc5cccc(C)c5[nH]4)c3)c2)cc1`, the inhibition in assay [1] was -1.25%; in assay [2], -0.57%; in assay [3], -1.79%.

In the case of `Cc1nc(NCCCn2ccnc2)cc(-c2cncc(-c3ccc(OC(F)(F)F)cc3)c2)n1`, the results for the inhibition in assay [1], in assay [2] and in assay [3] were 5.43%, 5.92% and 3.04%, respectively.

Turning to `Cc1cc2c(/C=C/C(=O)NC3CCC(CCN4CCc5ccc(C#N)cc5CC4)CC3)cccc2[nH]1` (centres undefined), the values for the inhibition in assay [1], in assay [2] and in assay [3] were 4%, 4.14% and 3.25%, respectively.

Consider `O=C(/C=C/c1ccc(Cl)c(Cl)c1)NCCCCCN1CCC(NC(=O)Nc2cccc(Cl)c2)CC1`, for which the inhibition worked out at 3.22% in assay [1], 4.71% in assay [2] and 3.33% in assay [3].

Regarding `CC(C)C[C@H]1C(=O)N[C@H](C2Cc3ccccc3C2)C(=O)N1[C@@H](C(=O)Nc1ccccc1OCc1ccccc1)c1ccc(F)cc1F`, the inhibition is 0.86% in assay [1], -0.17% in assay [2] and -0.16% in assay [3].
